High-throughput results: PubChem, several laboratories
GalR3 antag: GalR3 antagonists in HEK293 cells, primary screen, cell-based, fluorescence readout; actives 0.44% (n = 360,000); inhibition, % at 3 µM; HEK293 GalR3-CNG cAMP membrane potential fluorescence; galR3 body fused to GalR1 C-terminus; AID 651719, 2012; Galanin receptor type 3 (Homo sapiens), O60755;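 active = inhibition above the screen-wide average plus 3 SD, cut at about 13% in these data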;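 also: forskolin and galanin both at EC90 stimulate the cells; cAMP rise reported by CNG channel membrane potential dye signal; 0% = forskolin plus galanin with DMSO and 100% = forskolin alone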
aDG glyco act: activators of alpha-DG glycosylation, primary screen, uHTS, Pro5-aDG cells, AlphaScreen. alpha-DG glycosylation AlphaScreen (IIH6); 0% Pro5, 100% B10-LARGE cell signal. activation, % at 10 µM. actives 0.22% (n = 360,000). AID 624168, 2012;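 active = activation of at least 8% versus controls, or a plate z-score of at least 8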;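 also: Pro5 are CHO cells carrying HIG-tagged alpha-DG that lacks glycosylation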
Gli-Sufu antag: Gli-Sufu pathway antagonists, primary screen, luciferase luminescence, Sufu-KO-LIGHT cells, uHTS | Sufu-KO-LIGHT fibroblasts, Gli luciferase reporter luminescence | inhibition, % at 5 µM | actives 0.74% (n = 340,000);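 active = inhibition above about 55%, limit read from the data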;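 also: 0% = DMSO-treated cells and 100% = wells with medium but no cells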
Env fusion inh: inhibitors of HIV-1 Env-driven cell-cell fusion, primary screen, HeLa-JRFL effector, CEM21 target cells, luciferase | inhibition, % at 12.3 µM | actives 1.1% (n = 360,000) | AID 651610, 2012;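 active = mean replicate inhibition score of at least 50 and every replicate individually at or above 50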;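 also: 0% = plate neutral controls and 100% = maraviroc near 300 nM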
COUP-TFII inh: NR2F2 transcriptional activity inhibitors, primary screen, cell-based, luciferase reporter, HEK293T, luminescence; COUP transcription factor 2 (Homo sapiens), P24468; actives 0.7% (n = 370,000); HEK293T NGFI-A luciferase reporter; inhibition, % at 8.6 µM; AID 686940, 2013;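 active = inhibition above a per-plate cutoff, mean inhibition of test wells between control levels plus 3 SD, cut at about 38% in these data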;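 also: cells cotransfected with COUP-TFII expression vector driving the NGFI-A reporter; 0% = median of COUP-TF2 test wells and 100% = reporter-only cells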
Target sequence (P24468 whole entry, looked up): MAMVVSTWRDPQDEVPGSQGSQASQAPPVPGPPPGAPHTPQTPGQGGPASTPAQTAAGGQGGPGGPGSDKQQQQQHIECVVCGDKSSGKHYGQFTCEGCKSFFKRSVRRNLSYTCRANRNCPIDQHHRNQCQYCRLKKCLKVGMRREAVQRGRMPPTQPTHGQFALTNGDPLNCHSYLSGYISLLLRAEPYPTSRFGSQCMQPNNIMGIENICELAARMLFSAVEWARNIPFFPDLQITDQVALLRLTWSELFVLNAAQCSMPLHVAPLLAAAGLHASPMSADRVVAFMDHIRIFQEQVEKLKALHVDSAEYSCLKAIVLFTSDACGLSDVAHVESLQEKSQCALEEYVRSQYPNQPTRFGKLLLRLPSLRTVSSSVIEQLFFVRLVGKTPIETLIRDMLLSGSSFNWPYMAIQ
Numbers without * were called inactive; ! = not active in a repeat; [ ] = remark or other dose. A selection: hits, their analogues and other compounds. The true share with any hit is near 2.1%.

For C[C@H]1CN([C@@H](C)CO)C(=O)c2cc(NS(=O)(=O)c3cccs3)ccc2O[C@H]1CN(C)CC1CCCCC1 the results were Env fusion inh 7[16.7 µM].
Screening CNC[C@H]1Oc2ccc(NS(=O)(=O)c3ccc(OC)cc3)cc2CC(=O)N([C@H](C)CO)C[C@H]1C returned Env fusion inh -12[16.7 µM].
`Cc1cc(C)c2nc(N3CCCN(C(=O)c4ccco4)CC3)c(C#N)cc2c1` gave GalR3 antag 0, aDG glyco act 0, Gli-Sufu antag 5, Env fusion inh 33 and COUP-TFII inh 5.
Screening O=C(O)c1cccc(COc2ccc3c(c2)CCC3)c1 returned GalR3 antag 5, aDG glyco act 0, Gli-Sufu antag -173, Env fusion inh 85* and COUP-TFII inh -32.
`COc1ccc(OC(F)(F)F)cc1CC1(C)C(=O)Nc2ccc(S(=O)(=O)NC3CCCCC3)cc21` (stereo not given) gave GalR3 antag -5, aDG glyco act 0, Env fusion inh 88* and COUP-TFII inh 14.
Screening O=C(Cc1nc2ccccc2[nH]1)c1cccc([N+](=O)[O-])c1 returned GalR3 antag 2, aDG glyco act 0, Gli-Sufu antag 1, Env fusion inh 73* and COUP-TFII inh 6.
`CC(C)Cc1cc(C(=O)O)c2ccccc2n1` gave GalR3 antag -5, aDG glyco act 0, Gli-Sufu antag 36 and COUP-TFII inh -17.
For C/C(=N\NC(=O)c1cccc(Cl)c1)C1C(=O)c2ccccc2C1=O the results were GalR3 antag -7, aDG glyco act 0, Gli-Sufu antag -28, Env fusion inh 57* and COUP-TFII inh -7.
For O=C(C[n+]1cc(-c2ccc(F)cc2)n2c1CCC2)c1cccs1 the results were GalR3 antag 1, aDG glyco act 0, Gli-Sufu antag -54, Env fusion inh -62 and COUP-TFII inh -11.
For CO[C@H]1CN(C)C(=O)c2cc(NC(=O)C3CC3)ccc2OC[C@H](C)N(C(=O)Cc2ccccn2)C[C@H]1C the results were Env fusion inh -6[16.7 µM].
For C[C@@H]1CCCCO[C@H](CN(C)S(=O)(=O)c2ccccc2)[C@@H](C)CN([C@@H](C)CO)C(=O)c2cc(NC(=O)c3ccccc3)ccc2O1 the results were Env fusion inh -39[16.7 µM].
Screening CCOC(=O)c1cccc(NC(=O)Nc2ccc(OCC)cc2)c1 returned GalR3 antag -1, aDG glyco act 0, Gli-Sufu antag -84, Env fusion inh -24 and COUP-TFII inh -31.
Screening C[C@@H]1CN([C@H](C)CO)C(=O)c2cccc(NS(=O)(=O)c3ccc(F)cc3)c2O[C@@H]1CN(C)Cc1ccc(C(F)(F)F)cc1 returned Env fusion inh 77*[16.7 µM].
`CCNC(=O)OCCN1C(=O)CCC12CCC(c1ccc(Cl)cc1)CC2` (stereo not given) gave COUP-TFII inh 20.
Screening CCC(C)(C)C(=O)O[C@H]1C[C@@H](C)C=C2C=C[C@H](C)[C@H](CC[C@@H]3C[C@@H](O)CC(=O)O3)[C@H]21 returned GalR3 antag -3, aDG glyco act 0, Gli-Sufu antag -17, Env fusion inh 67* and COUP-TFII inh 1.
`Cc1ccc(NC(=S)NCc2ccc3[nH]c4c(c3c2)CCCC4)cc1` gave aDG glyco act 0, Gli-Sufu antag 1, Env fusion inh 12 and COUP-TFII inh 3.
For COc1ccc(NC(=O)c2cc(-c3ccccc3Cl)on2)cc1OC the results were GalR3 antag -5, aDG glyco act 0, Gli-Sufu antag -13, Env fusion inh 14 and COUP-TFII inh 0.
Screening C[C@@H]1CCCCO[C@@H](CN(C)C)[C@H](C)CN([C@@H](C)CO)C(=O)c2cc(NC(=O)c3ccccc3)ccc2O1 returned Env fusion inh 9[16.7 µM].
COc1cccc(N=Nc2ccc(O)c3ncccc23)c1 was read as GalR3 antag -9, aDG glyco act -1, Gli-Sufu antag 68*, Env fusion inh -179 and COUP-TFII inh -9.
Cc1ccc(/C=C2\SC(=S)N(CCCC(=O)Nc3ccccc3C(=O)O)C2=O)cc1 was read as GalR3 antag 2, aDG glyco act 0, Gli-Sufu antag 22, Env fusion inh 68* and COUP-TFII inh 15.
For COC(=O)[C@]12C[C@H](CC(=O)NCCc3ccccc3OC)C(=O)N(CCC3=CCCCC3)C1=C[C@H](C(C)(C)C)O[C@@H]2C the results were GalR3 antag 1, Env fusion inh 61* and COUP-TFII inh 19.
For O=C(NCC1CCN(Cc2ccccc2F)CC1)C1CCCN(c2ncnc3c2nc2n3CCCCC2)C1 (stereo not given) the results were GalR3 antag 15*, aDG glyco act 0, Gli-Sufu antag 21, Env fusion inh 3 and COUP-TFII inh 16.
`Cc1ccc(C(=O)OCc2ccc3c(c2)OCO3)cc1S(=O)(=O)N1CCCCC1` gave GalR3 antag -2, aDG glyco act 0, Gli-Sufu antag -4, Env fusion inh 55* and COUP-TFII inh 6.
O=C(NC(=S)Nc1ccc(N2CCCCC2)c(Cl)c1)c1ccc2c(c1)OCCO2 was read as GalR3 antag -2, aDG glyco act 0, Gli-Sufu antag 8, Env fusion inh 70* and COUP-TFII inh 2.
CN(CC(=O)Nc1ccc(Cl)c(C(F)(F)F)c1)C(=O)C1(c2ccccc2)CC1 was read as GalR3 antag -2, aDG glyco act 0, Gli-Sufu antag 44, Env fusion inh 56* and COUP-TFII inh 3.
Screening COc1ccc(S(=O)(=O)N[C@H]2C=C[C@@H](CC(=O)NCc3ccccc3F)O[C@H]2CO)cc1 returned Env fusion inh 7[16.7 µM].
Screening COc1ccc(NC(=O)Nc2ccc3c(c2)C(=O)N([C@@H](C)CO)C[C@@H](C)[C@@H](CN(C)C(=O)CCC(F)(F)F)OCCCC[C@@H](C)O3)cc1 returned Env fusion inh 22[16.7 µM].
`CC(Oc1ccc(Cl)cc1Cl)C(=O)Nc1ccc2oc(-c3ccncc3)nc2c1` (stereo not given) gave GalR3 antag 3, aDG glyco act 0, Gli-Sufu antag -7, Env fusion inh 64* and COUP-TFII inh 16.
COc1ccc(Cn2nnnc2C(c2cc3cc(C)ccc3[nH]c2=O)N2CCOCC2)cc1 (stereo not given) was read as GalR3 antag -7, aDG glyco act 0, Gli-Sufu antag 2, Env fusion inh 67* and COUP-TFII inh 8.
C[C@H]1CN([C@@H](C)CO)C(=O)Cc2cc(NC(=O)Nc3cccc4ccccc34)ccc2O[C@@H]1CN(C)S(=O)(=O)c1ccc(F)cc1 was read as Env fusion inh 9[16.7 µM].
CC(=O)C1=C(C)N(Cc2ccc(Cl)cc2)C(=S)NC1c1cccc(Br)c1 (stereo not given) was read as GalR3 antag 2, Env fusion inh 70* and COUP-TFII inh 1.
